In PubChem BioAssay (NCATS) one finds Potency data, which are given here for 16 molecules.

Records with an inconclusive call do not appear. The source made the active and inactive calls. Calls come from the whole dose curve; as a rule, active = well fitted inhibition curve with a large enough effect; inconclusive = small, poorly fitted or top-dose-only effect; inactive = no such curve, though single readings can be large or run the other way.
Potency is the fitted concentration of half-maximal effect.

The target in the assay is Retinal dehydrogenase 2 (Homo sapiens) (UniProt O94788). The experiment in a line: qHTS for Inhibitors of the Aldehyde Dehydrogenase Family (ALDH1A2) Confirmation screens (AID 2061314). Note: nearly all actives have a fitted effect of over 65% in size. The note with it: ALDH1A2 enzyme inhibition qHTS confirmation; series mostly up to 45.9 µM.
For the molecule `CC(C)CCN(C)Cc1ccc(-c2ccccc2)cc1`, the Potency result was “inactive”.
For `CCOC(=O)c1[nH]c2c(c1C)C(=S)CC(c1ccco1)C2` (stereo unspecified) the value was 12.7 µM (active); for `Cc1ccc(-c2cc(C(=O)NCc3cccc(F)c3)nn3cnnc23)cc1`, “inactive”; for `CC(=O)N1CCN(c2ccc(NCc3ccco3)cc2)CC1`, 14.2 µM (active).
For `CC(C)(C)c1ccc(S(=O)(=O)c2cnc(SCC(=O)Nc3ccc(F)c(Cl)c3)[nH]c2=O)cc1` the value was 14.2 µM (active).
For `O=C1Nc2ccc(Cl)cc2/C1=C\c1cc(Cl)c(O)c(Cl)c1` the value was 12.7 µM (active); for `COc1cc(NS(=O)(=O)c2cccc([N+](=O)[O-])c2)c2ncccc2c1`, 3.18 µM (active).
For `CN(C)c1ccc(-c2cc[nH]c(=O)c2N)cc1`, the Potency is 0.225 µM (active).
For `O=C1Nc2cc(Cl)ccc2/C1=C\c1cc(Cl)c(O)c(Cl)c1` the value was 25.2 µM (active).
For `Cc1sc(NC(=O)Cc2ccc3c(c2)OCO3)nc1-c1ccc2c(c1)CCN2` the value was 4 µM (active); for `Cc1cc(C)nc(NC(=S)N2CCN(c3ccc4cn(C)nc4c3)CC2)c1`, 12.7 µM (active).
As for `NC(=O)C1CCN(c2nc(-c3ccc4ccccc4c3)cs2)CC1`, the Potency entry was “inactive”.
The result for `Cc1ccc(S(=O)(=O)Nc2cnccc2C(=O)Nc2nc(C(=O)O)cs2)cc1` reads “inactive”.
Regarding `O=C(C1CCN(Cc2ccccc2-c2ccccc2F)CC1)N1CCN(Cc2ccccc2)CC1`, the Potency entry is “inactive”.
The result for `COc1ccc(C(=O)N(Cc2ccco2)Cc2ccco2)c(O)c1` reads 17.9 µM (active); that for `CCC(=O)Nc1ccc(S(=O)(=O)NCc2ccc3c(c2)CCN3C(=O)c2ccc(C)cc2)cc1`, “inactive”.
